Conditions in all cases: mRNA level, 48 h; actives raise or lower the signal
Read-out in assay [1]: Glutamate-cysteine ligase catalytic (GCLC), GCLC (gene 2729)
The assay is described as follows: LTEA_HepaRG_GCLC: Life Technologies and Expression Analysis (LTEA) Assay for Glutamate-cysteine ligase catalytic (GCLC) using HepaRG (AID 2283498). In short, it runs like this:
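Differentiated human HepaRG cells, plated 48 h then switched to serum-free induction medium, were exposed in duplicate for 48 h to 8 half-log concentrations topping at 100 uM in 0.5% DMSO. GCLC mRNA was quantified by qRT-PCR against ACTB, GAPDH and POLR2A.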

Read-out in assay [2]: growth arrest and DNA damage 45 (GADD45G), GADD45G (gene 10912)
The assay is described as follows: LTEA_HepaRG_GADD45G: Life Technologies and Expression Analysis (LTEA) Assay for growth arrest and DNA damage 45 (GADD45G) using HepaRG (AID 2283499). In short, it runs like this:
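Human hepatic HepaRG line treated 48 h with chemicals (eight concentrations, half-log steps from 100 uM); transcript induction or repression of GADD45G scored by qRT-PCR versus DMSO vehicle.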

Read-out in assay [3]: Glutamate-cysteine ligase regulatory (GCLM), GCLM (gene 2730)
Nature of the assay: LTEA_HepaRG_GCLM: Life Technologies and Expression Analysis (LTEA) Assay for Glutamate-cysteine ligase regulatory (GCLM) using HepaRG (AID 2283500). The gist of the method:
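Differentiated human HepaRG cells exposed 48 h in serum-free induction medium to 8-point half-log concentrations (top 100 uM, 0.5% DMSO), in duplicate. GCLM mRNA quantified by qRT-PCR, normalized to ACTB, GAPDH, POLR2A; bidirectional fitting versus DMSO.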

Read-out in assay [4]: Glutathione S-transferase M3 (GSTM3), GSTM3 (gene 2947)
Nature of the assay: LTEA_HepaRG_GSTM3: Life Technologies and Expression Analysis (LTEA) Assay for Glutathione S-transferase M3 (GSTM3) using HepaRG (AID 2283501). In short, it runs like this:
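Changes in GSTM3 expression, an oxidative-stress marker, were scored by bidirectional curve fitting against 0.5% DMSO vehicle. Human HepaRG cultures received chemicals for 48 h in duplicate, highest concentration 100 uM with half-log dilutions.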

Read-out in assay [5]: Heat shock 70 kDa protein 1 (HSPA1A), gene 3303
The assay is described as follows: LTEA_HepaRG_HSPA1A: Life Technologies and Expression Analysis (LTEA) Assay for Heat shock 70 kDa protein 1 (HSPA1A) using HepaRG (AID 2283502). In short, it runs like this:
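Differentiated human HepaRG cells in serum-free induction medium were exposed in duplicate for 48 h to eight concentrations (top 100 uM, half-log steps, 0.5% DMSO). HSPA1A mRNA was quantified by qRT-PCR, normalized to ACTB, GAPDH and POLR2A, and fitted bidirectionally against DMSO.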

Read-out in assay [6]: Hypoxia-inducible factor 1-alpha (Homo sapiens) (UniProt Q16665)
Nature of the assay: LTEA_HepaRG_HIF1A: Life Technologies and Expression Analysis (LTEA) Assay for Hypoxia-inducible factor 1 (HIF1A) Trancription factor using HepaRG (AID 2283503). In short, it runs like this: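 HepaRG, 48 h exposure, 8-pt half-log series from 100 uM, 0.5% DMSO vehicle, duplicates. Readout: HIF1A transcript by qRT-PCR (Fluidigm array), housekeeping-normalised. Bidirectional curve fit vs DMSO baseline.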

Read-out in another assay: HGF (gene 3082)
The assay is described as follows: LTEA_HepaRG_HGF: Life Technologies and Expression Analysis (LTEA) Assay for Hepatocyte Growth Facto (HGF) using HepaRG (AID 2283505). In short, it runs like this:
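Gain or loss of HGF mRNA in human HepaRG liver cells after 48 h chemical exposure; eight concentrations up to 100 uM with 0.5% DMSO vehicle, quantified by TaqMan qRT-PCR.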

Read-out in assay [7]: Insulin Like Growth Factor 1 (IGF1), IGF1 (gene 3479)
Nature of the assay: LTEA_HepaRG_IGF1: Life Technologies and Expression Analysis (LTEA) Assay for Insulin Like Growth Factor 1 (IGF1) using HepaRG (AID 2283506). The gist of the method: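 Differentiated human HepaRG cells were dosed for 48 h in serum-free induction medium with 0.5% DMSO, eight half-log concentrations up to 100 uM, in duplicate. IGF1 mRNA was quantified by qRT-PCR normalized to ACTB, GAPDH, POLR2A; bidirectional fitting versus DMSO.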

Read-out in assay [8]: Intercellular Adhesion Molecule 1 (ICAM1), ICAM1 (gene 3383)
Nature of the assay: LTEA_HepaRG_ICAM1: Life Technologies and Expression Analysis (LTEA) Assay for Intercellular Adhesion Molecule 1 (ICAM1) using HepaRG (AID 2283507). In short, it runs like this:
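Gain or loss of transcript in HepaRG hepatic cells is quantified by qRT-PCR after 48 h chemical exposure (up to 100 uM, half-log steps), with DMSO as baseline.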

Read-out in assay [9]: Interleukin 6 (IL6), IL6 (gene 3569)
Nature of the assay: LTEA_HepaRG_IL6: Life Technologies and Expression Analysis (LTEA) Assay for Interleukin 6 (IL6) using HepaRG (AID 2283509). In short, it runs like this:
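Differentiated human HepaRG cells, plated 48 h then switched to serum-free induction medium, were exposed in duplicate for 48 h to eight half-log concentrations up to 100 uM in 0.5% DMSO. IL6 mRNA measured by qRT-PCR, normalized to ACTB/GAPDH/POLR2A.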

Read-out in assay [10]: Interleukin 6 Receptor (IL6R), IL6R (gene 3570)
Nature of the assay: LTEA_HepaRG_IL6R: Life Technologies and Expression Analysis (LTEA) Assay for Interleukin 6 Receptor (IL6R) using HepaRG (AID 2283510). In short, it runs like this:
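Differentiated human HepaRG cells, plated 48 h then switched to serum-free induction medium, were dosed in duplicate for 48 h at eight half-log concentrations up to 100 uM in 0.5% DMSO. IL6R mRNA quantified by qRT-PCR, normalized to ACTB/GAPDH/POLR2A; bidirectional fit versus DMSO.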

Read-out in assay [11]: Potassium channel subfamily K member 1 (KCNK1), KCNK1 (gene 3775)
The assay is described as follows: LTEA_HepaRG_KCNK1: Life Technologies and Expression Analysis (LTEA) Assay for Potassium channel subfamily K member 1 (KCNK1) using HepaRG (AID 2283511). In short, it runs like this:
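Differentiated human HepaRG cells in serum-free induction medium were exposed in duplicate for 48 h to 8 half-log concentrations up to 100 uM in 0.5% DMSO. KCNK1 mRNA was measured by TaqMan qRT-PCR, normalized to ACTB, GAPDH and POLR2A, and fitted bidirectionally versus DMSO.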

Read-out in assay [12]: Keratin 19 (KRT19), KRT19 (gene 3880)
The assay is described as follows: LTEA_HepaRG_KRT19: Life Technologies and Expression Analysis (LTEA) Assay for Keratin 19 (KRT19) using HepaRG (AID 2283512). The gist of the method: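 Gene-expression endpoint in the human liver line HepaRG after 48 h exposure to up to 100 uM test chemical with 0.5% DMSO vehicle; KRT19 mRNA by qRT-PCR, analyzed bidirectionally versus DMSO.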

Read-out in assay [13]: JUN Transcription Factor, JUN (gene 3725)
Nature of the assay: LTEA_HepaRG_JUN: Life Technologies and Expression Analysis (LTEA) Assay for JUN Transcription Factor using HepaRG (AID 2283513). In short, it runs like this:
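Differentiated HepaRG cells were exposed to chemicals for 48 h in serum-free induction medium, 8 concentrations from 100 uM in half-log steps, 0.5% DMSO vehicle, in duplicate. JUN mRNA was quantified by TaqMan qRT-PCR, normalized to ACTB, GAPDH, POLR2A.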

Read-out in assay [14]: Lipase C (LIPC), LIPC (gene 3990)
The assay is described as follows: LTEA_HepaRG_LIPC: Life Technologies and Expression Analysis (LTEA) Assay for Lipase C (LIPC) using HepaRG (AID 2283514). The gist of the method:
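Differentiated human HepaRG cells in serum-free induction medium were exposed in duplicate for 48 h to eight concentrations (top 100 uM, half-log steps, 0.5% DMSO). LIPC mRNA was quantified by TaqMan qRT-PCR, normalized to ACTB, GAPDH and POLR2A, with bidirectional fitting versus DMSO.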

Read-out in assay [15]: Lipoprotein lipase (LPL), LPL (gene 4023)
Nature of the assay: LTEA_HepaRG_LPL: Life Technologies and Expression Analysis (LTEA) Assay for Lipoprotein lipase (LPL) using HepaRG (AID 2283515). The gist of the method:
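Differentiated human HepaRG cells in serum-free induction medium were exposed in duplicate for 48 h to eight half-log concentrations (top 100 uM) in 0.5% DMSO. LPL mRNA was quantified by TaqMan qRT-PCR, normalized to ACTB, GAPDH and POLR2A.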

Read-out in assay [16]: MicroRNA 122 (MIR122), gene 406906
Nature of the assay: LTEA_HepaRG_MIR122: Life Technologies and Expression Analysis (LTEA) Assay for MicroRNA 122 (MIR122) using HepaRG (AID 2283516). Note: the transcript read is the microRNA miR-122. The gist of the method: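 Differentiated human HepaRG cells were exposed 48 h in serum-free induction medium to eight half-log concentrations (top 100 uM, 0.5% DMSO). Transcript level was measured by TaqMan qRT-PCR, normalized to ACTB, GAPDH and POLR2A, and fitted bidirectionally versus DMSO.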

Read-out in assay [17]: Insulin-like growth factor-binding protein 1 (IGFBP1), IGFBP1 (gene 3484)
The assay is described as follows: LTEA_HepaRG_IGFBP1: Life Technologies and Expression Analysis (LTEA) Assay for Insulin-like growth factor-binding protein 1 (IGFBP1) using HepaRG (AID 2283508). The gist of the method: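 mRNA induction or loss was quantified by qRT-PCR after 48 h chemical exposure of human HepaRG cells, with 0.5% DMSO as vehicle and baseline. Concentration-response over eight points up to 100 uM.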

Read-out in assay [18]: 3-Hydroxy-3-Methylglutaryl-CoA Synthase 2 (HMGCS2), HMGCS2 (gene 3158)
The assay is described as follows: LTEA_HepaRG_HMGCS2: Life Technologies and Expression Analysis (LTEA) Assay for 3-Hydroxy-3-Methylglutaryl-CoA Synthase 2 (HMGCS2) using HepaRG (AID 2283504). In short, it runs like this:
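Expression of HMGCS2 in human HepaRG liver cells is measured by qRT-PCR 48 h after dosing (highest 100 uM, half-log series, 0.5% DMSO). Values come from bidirectional concentration-response fitting with DMSO as baseline.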

Active and inactive are the calls of the source. Rule for the calls: active = hit-call score of the fitted dose curve at least 0.9, where 1 is the maximum; inactive = score below 0.9.

Sequence of Hypoxia-inducible factor 1-alpha (Homo sapiens) (Q16665 whole entry, looked up): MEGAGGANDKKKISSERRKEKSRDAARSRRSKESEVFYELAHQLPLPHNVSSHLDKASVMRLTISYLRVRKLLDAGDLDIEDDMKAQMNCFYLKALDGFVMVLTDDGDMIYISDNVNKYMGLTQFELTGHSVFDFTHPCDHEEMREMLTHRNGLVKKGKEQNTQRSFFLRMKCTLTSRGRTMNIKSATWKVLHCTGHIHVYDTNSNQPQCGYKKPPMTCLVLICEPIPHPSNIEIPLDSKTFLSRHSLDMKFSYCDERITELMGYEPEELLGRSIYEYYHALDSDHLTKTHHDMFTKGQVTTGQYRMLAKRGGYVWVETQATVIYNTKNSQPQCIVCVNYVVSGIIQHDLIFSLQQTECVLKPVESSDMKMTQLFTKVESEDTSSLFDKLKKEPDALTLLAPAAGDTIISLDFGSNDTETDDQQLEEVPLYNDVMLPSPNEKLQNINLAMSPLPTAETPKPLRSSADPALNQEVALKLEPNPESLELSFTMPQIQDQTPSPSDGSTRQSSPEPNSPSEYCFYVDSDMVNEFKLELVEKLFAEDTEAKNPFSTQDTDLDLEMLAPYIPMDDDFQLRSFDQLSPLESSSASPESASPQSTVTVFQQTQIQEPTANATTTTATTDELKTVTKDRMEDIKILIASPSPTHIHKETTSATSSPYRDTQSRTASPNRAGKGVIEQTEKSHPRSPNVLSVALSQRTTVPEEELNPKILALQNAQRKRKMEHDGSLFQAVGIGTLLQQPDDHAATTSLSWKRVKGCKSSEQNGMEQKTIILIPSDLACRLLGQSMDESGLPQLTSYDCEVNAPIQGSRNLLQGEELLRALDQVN

As for `O=C1O[C@H]([C@H](O)CO)C(O)=C1O`, the molecule was called inactive in assay [1], in [2], in [3], in [4], in [5] and in assay [6]. Moreover, the molecule was classed as inactive (in the assay with HGF (gene 3082); in assay [7]; in assay [8]; in assay [9]; in assay [10]; in assay [11]). Also, the call in assay [12], in [13], in [14], in [15] and in [16] was inactive.

With `Oc1ccccc1O`, the call (in [1]; in assay [2]; in assay [3]; in [4]; in assay [5]; with HGF (gene 3082)) was inactive. Also, the molecule was called inactive in [7], in assay [8], in assay [9], in assay [10], in assay [11] and in assay [12]. Further, the outcome in [13], in [14], in assay [15] and in assay [16] was inactive.

As to `Cn1cnc2c1c(=O)[nH]c(=O)n2C`, the result (in [1]; in [2]; in assay [3]; in assay [4]; in [5]; with HGF (gene 3082)) was inactive. Further, the call in assay [7], in assay [8], in assay [17], in assay [9], in assay [10] and in assay [11] was inactive. Moreover, the result in assay [12], in assay [13], in assay [14], in assay [15] and in [16] was inactive.

As for `CC(=O)O[C@]1(C(C)=O)CC[C@H]2[C@@H]3C=C(Cl)C4=CC(=O)[C@@H]5C[C@@H]5[C@]4(C)[C@H]3CC[C@@]21C`, the result (in [1]; in assay [3]; in assay [4]; in the assay with HGF (gene 3082); in assay [8]; in assay [9]) was inactive. Also, the result in [10], in assay [11], in [13] and in assay [14] was inactive. Further, the AC50 is 50 µM (active) in assay [2]; 83.4 µM (active) in [5]; 67.1 µM (active) in assay [18]; 50 µM (active) in [7]; 17.9 µM (active) in [12]; 13.3 µM (active) in assay [15].
